TNF death inh = inhibitors of TNF-alpha induced necroptosis in Jurkat FADD-/- cells; Jurkat FADD-/- TNF necroptosis rescue, ATP luminescence, 24 h; 0 = TNF only, 100 = no-TNF cells; activation (protection from cell death), % at 10 µM; 220,000 tested, 0.068% active; AID 463075;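 active = activation, meaning protection from cell death, of at least 50% relative to plate controls; inactive = activation below 50%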;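 note: necroptosis triggered by 40 ng/mL TNF-alpha added together with compound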
zVAD death inh = blocks zVAD induced death of L929 cells. AID 1377. L929 zVAD necroptosis rescue, ATP luminescence, 24 h; with zVAD 60 µM. viability rescue, % at 10 µM. 220,000 tested, 0.38% active;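 active = activation, scaled between plate controls, above about 75%, limit read from the data; inactive = activation under that limit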
EBV gp42 inh = blocks Epstein-Barr virus glycoprotein 42 binding | Q1HVG2 | Fluorescence polarization binding assay, mP read-out | inhibition, % (tested at 21.74 µM) | 220,000 tested, 0.42% active; in the data active = inhibition above about 50%
Target sequence (Q1HVG2 whole entry, looked up): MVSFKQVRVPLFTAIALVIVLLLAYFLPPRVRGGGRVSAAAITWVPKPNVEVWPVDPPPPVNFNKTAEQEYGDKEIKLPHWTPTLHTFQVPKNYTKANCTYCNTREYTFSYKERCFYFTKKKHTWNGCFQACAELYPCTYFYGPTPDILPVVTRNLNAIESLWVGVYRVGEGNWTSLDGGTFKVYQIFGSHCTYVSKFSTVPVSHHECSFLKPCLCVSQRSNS
eIF4E 4G PPI = blocks eIF4E binding to eIF4G; P63073+Q04637; TR-FRET eIF4E-eIF4GI(517-606) binding, 2 h; inhibition, % at 21.7 µM; 220,000 tested, 0.37% active;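 active = inhibition above about 30%, limit read from the data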
Hits are given with their value; . = inactive; / = not tested or not shown; + = active, no number; [ ] = dose if it differs, or a comment. Shown are actives, neighbours in structure and some others; about 1.2% of the full set was active somewhere.

SMILES	TNF death inh	zVAD death inh	EBV gp42 inh	eIF4E 4G PPI
CCc1nnc(NS(=O)(=O)c2ccc(N/C=C\C(=O)c3cccc4ccccc34)cc2)s1	.	.	.	.
CCn1c(O)c(C=NCc2ccccc2)sc1=S	68	.	.	.
N#CC(C(=O)NCc1ccccc1)c1nc2ccccc2nc1N1CCCC1 (stereo unspecified)	.	.	.	.
COC(=O)c1cc2c(-c3ccccc3)c(C)c3ccccn3c-2c1C(=O)OC	.	.	65	.
O=C(Nc1cccc2ccccc12)N1CCN(c2ccccc2)CC1	.	.	.	.
N#CC1=C(N)Oc2cc(N)ccc2C1c1ccsc1 (stereo unspecified)	.	.	.	.
O=C(Nc1ccc(Nc2ccccc2)cc1)C(Cl)(Cl)Cl	.	.	.	.
CCCN(CCC)CCNC(=O)c1cc2c(=O)n(CC)c3ccccc3c2s1	.	.	.	97
CC(=O)Nc1cccc(-c2nnc(SCC(=O)n3c4c(c5ccccc53)CCCC4)n2C)c1	.	.	.	.
O=S(=O)(Nc1nc2ccccc2nc1-[n+]1cccc(N=C([O-])c2ccccc2Cl)c1)c1ccccc1	.	.	74	.
CCC1=NN2C(=N)/C(=C\c3cccn3-c3ccc(Cl)cc3)C(=O)N=C2S1	.	.	.	.
O=C1C2CC=CCC2C(=O)N1c1ccc(N2CCN(c3ccccn3)CC2)c([N+](=O)[O-])c1 (stereo unspecified)	.	.	.	.
CC(C)n1c(=S)[nH]c2scc(-c3cccs3)c2c1=O	.	.	.	41.9
CC(C)(C)c1ccc(OCC(=O)Nc2ccc3c4c(cccc24)C(=O)NC3=O)cc1	.	.	57	.
Cc1nn(Cc2ccccc2)c(N)c1-c1ccccc1	.	.	.	.
O=C(OCCN1C(=O)c2cccc3c(N4CCOCC4)ccc(c23)C1=O)c1cc(Cl)cc(Cl)c1	.	.	132	33[fluorescence artefact?]
CC(C)c1nnc(NC(=O)c2cccc(NC(=O)C(F)(F)F)c2)s1	.	.	.	.
CCn1c(C)nc2cc(C(=O)N/N=C/c3ccc(O)c(O)c3O)ccc21	.	.	.	78
O=C1c2cccc3c([N+](=O)[O-])ccc(c23)C(=O)N1c1ccc(Cl)cn1	.	.	80	.
CC(=O)Nc1ccc2cc3ccc(NC(C)=O)cc3nc2c1	.	.	105	.
COC(=O)C1(C)Cc2cc(OC(C)=O)c(OC(C)=O)cc2N1 (stereo unspecified)	.	.	.	.
Nc1ccccc1SC1CC(=O)N(Cc2ccccc2)C1=O (stereo unspecified)	.	.	.	.
Nc1[nH]nc2c1NN(c1ccc(Cl)cc1Cl)N2	.	.	.	.
CN1CCCc2cc3c(C(F)(F)F)cc(=O)oc3nc21	.	.	132	.
CC(=O)NS(=O)(=O)c1ccc(NC(=O)c2oc3c(Cl)cccc3c2C)cc1	.	.	.	.
SMILES	TNF death inh	zVAD death inh	EBV gp42 inh	eIF4E 4G PPI
O=C(Nc1cccnc1)c1cc2c(ccc3ccccc32)o1	.	.	.	75.7
Cc1ccc(NC2CC(C)NC(=S)N2)cc1 (stereo unspecified)	.	.	.	.
Nc1c(C(=O)Nc2ccccc2)c2nc3ccccc3nc2n1-c1ccc(O)cc1	.	.	.	.
Cc1csc(C(=O)NN)c1N(C)C	.	.	.	.
O=C1c2cccc3c([N+](=O)[O-])ccc(c23)C(=O)N1c1ccccn1	.	.	.	.
CSc1ccc(NC(=O)NCc2ccccc2)cc1	.	.	.	.
COC(=O)c1ccc(C)c(NC(=O)CCSc2ccc(Cl)cc2)c1	.	.	99	.
COC(=O)c1c(Cl)c2n3ccccc3c(C)c(-c3ccccc3)c-2c1C(=O)OC	.	.	97	.
O=C(CC1CCCCC1)NCC1CCCO1 (stereo unspecified)	.	.	.	38
Cc1cccc(NC(=O)CSc2c3c(nc4ccccc24)CCC3)n1	.	.	.	.
CCCn1c(O)c(N=NC(=O)c2cccnc2)c2cc(Br)ccc21	.	.	.	.
CNC(=O)COC(=O)c1cc(-c2ccco2)nc2ccccc12	.	.	.	38
CC(C)(C)C1=Nn2c(nnc2-c2ccccn2)SC1	.	.	.	51
Cc1cc(C)c2c(n1)sc1c(O)cc(=O)[nH]c12	.	.	.	.
CCOC(=O)N1CC=C2C(C#N)=C(N)C(C#N)(C#N)[C@H](c3cccs3)C2C1 (stereo partly specified)	.	.	.	.
O=C(NCC1CCCO1)c1cc2ccccc2oc1=O (stereo unspecified)	.	.	.	.
CC1CC=C2C(C#N)=C(N)C(C#N)(C#N)C(c3cccs3)C2C1 (stereo unspecified)	.	.	52	.
CC(C)Oc1ccc(NC(=O)CCC(=O)O)cc1	.	.	78	.
Cc1ccc(-n2c(N)c(C(N)=O)sc2=S)cc1	.	.	.	34[fluorescence artefact?]
O=C(Nc1ccc2nc3ccccc3nc2c1)c1ccccc1	.	.	73	.
CC(=O)Nc1cccc2c1C(=O)N(c1ccccc1C)C2=O	.	.	.	.
O=c1cnc2cc([N+](=O)[O-])ccc2[nH]1	.	.	.	.
CCS(=O)(=O)c1ccc2oc(Nc3ccc(C(C)C)cc3)nc2c1	.	.	.	44
Nc1nnc(CSc2ccc(Cl)cc2)s1	.	104.4	.	.
Cc1nnc(Sc2cc(C(=O)NCc3ccco3)c3ccccc3n2)s1	.	97.0	.	.
SMILES	TNF death inh	zVAD death inh	EBV gp42 inh	eIF4E 4G PPI
Fc1cccc(Cl)c1CNc1ccc(N2CCCC2)cc1	.	.	.	34.7
O=C(C[n+]1ccc(/C=N/O)cc1)N1CCCCC1	.	.	.	.
Cn1nc(-c2ccccc2)c2nc3ccccc3nc21	.	.	126	.
CCn1c(COc2ccccc2C)nnc1SCC(=O)N1CCC(C)CC1	.	.	76	.
Cc1nn(Cc2ccccc2)c(N)c1C#N	54	.	.	.
O=C(Nc1ncc(Cc2ccccc2)s1)C1COc2ccccc2O1 (stereo unspecified)	55	.	.	.
NNC(=O)c1cc2c(ccc3ccccc32)o1	.	.	.	.
O=c1[nH]nc(SCc2nnc(-c3cccc(Cl)c3)o2)n1C1CCCCC1	.	.	.	.
COCc1cc(=O)[nH]c(SCCS(=O)(=O)c2ccc(Cl)cc2Cl)n1	.	.	.	.
O=c1c2ccccc2nc(/C=C/c2cccnc2)n1Cc1ccccc1	.	.	.	91.8
COc1cccc(CN2C(=O)c3cccc(N)c3C2=O)c1	.	.	59	.
CSc1ccc(S(=O)(=O)NCCCOC(C)C)cc1	.	.	.	.

Bioassay records from PubChem BioAssay.
